Test [1] concerns the target Aryl hydrocarbon receptor (Homo sapiens) (UniProt P35869). The test can be described thus: ATG_Ahr_CIS: Attagene CIS-FACTORIAL HepG2 Assay for human Aryl Hydrocarbon Receptor (Ahr) (AID 2282930). The conditions noted are these: HepG2 AhR cis-factorial reporter transcription; actives raise or lower the signal. Summed up:
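HepG2 cells transiently transfected with cis-element-driven multiplexed reporter units; endogenous AhR activity read as reporter mRNA 24 h after dosing, via RT-PCR, 6-FAM labelling, HpaI digestion and capillary electrophoresis. Bidirectional fit relative to DMSO.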

The nature of test [2]: ATG_AP_1_CIS: Attagene CIS-FACTORIAL HepG2 Assay for human Activator Protein 1 (AP-1) (AID 2282931). The conditions noted are these: HepG2 Attagene cis-factorial AP-1 reporter mRNA; actives raise or lower the signal. The essentials:
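Transient MRTU transfection of HepG2 → 24 h chemical treatment → RNA isolation, RT-PCR, 6-FAM labelling, HpaI digest → capillary electrophoresis. Fit: bidirectional, DMSO negative control.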

Test [3] is described as follows: ATG_AP_2_CIS: Attagene CIS-FACTORIAL HepG2 Assay for human Activator Protein 2 (AP-2) (AID 2282932). The conditions noted are these: HepG2 AP-2 cis-reporter, Attagene transcription factor profiling; actives raise or lower the signal. Summed up: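 Multiplexed mRNA reporter assay in HepG2: cis-regulated units report endogenous factor activity after 24 h treatment. Fluorescence from capillary electrophoresis of RT-PCR products gives the signal, with DMSO as baseline.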

The nature of test [4]: ATG_BRE_CIS: Attagene CIS-FACTORIAL HepG2 Assay for human Bone Morphogenetic Protein (BMP) Response Element (BRE) (AID 2282933). The following applies: HepG2 BMP response element reporter, Attagene transcription factor profiling; actives raise or lower the signal. The essentials:
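Endogenous transcription factor activity read in transiently transfected HepG2 cells after 24 h chemical exposure. Bidirectional curve fitting against DMSO; readout is reporter transcript level by RT-PCR with capillary electrophoresis of labelled products.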

Test [5] concerns the target Transcription factor E2F1 (Homo sapiens) (UniProt Q01094). Kind of test: ATG_E2F_CIS: Attagene CIS-FACTORIAL HepG2 Assay for human E2F Transcription Factor 1 (AID 2282935). The following applies: HepG2 Attagene cis-reporter, E2F reporter RNA transcripts; actives raise or lower the signal. The essentials: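 Measures reporter transcript levels via RT-PCR with capillary electrophoresis detection in HepG2 cells harboring cis-regulated reporter units; 24 h post-dose; bidirectional curve fitting with DMSO as baseline.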

Test [6] is described as follows: ATG_E_Box_CIS: Attagene CIS-FACTORIAL HepG2 Assay for human Enhancer Box (E-box) (AID 2282936). The conditions noted are these: HepG2 E-box cis-reporter transcription, actives raise or lower the signal. The essentials: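 First, HepG2 cells receive multiple cis-regulated reporter constructs by transient transfection. Next, chemicals are applied for 24 h. Finally, reporter mRNA is quantified via RT-PCR and capillary electrophoresis, with DMSO as baseline.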

A short description of test [7]: ATG_M_61_CIS: Attagene CIS-FACTORIAL HepG2 Assay for M61 Transcription Factor (Internal Marker) (AID 2282937). The conditions noted are these: HepG2 Attagene CIS-FACTORIAL M61 internal marker reporter; actives raise or lower the signal. Summed up:
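Human liver HepG2, transient MRTU transfection (cis promoter elements), 24 h compound. Total RNA → oligo(dT) RT → PCR → FAM label → HpaI → CE. Internal background marker; bidirectional fitting, DMSO = baseline.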

The nature of test [8]: ATG_EGR_CIS: Attagene CIS-FACTORIAL HepG2 Assay for human Early Growth Response 1 (EGR1) (AID 2282938). The following applies: HepG2 Attagene CIS-FACTORIAL EGR reporter mRNA; actives raise or lower the signal. The essentials: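 Transient transfection of human HepG2 with multiple cis-regulated reporter units, chemical exposure 24 h, total RNA isolated. Reverse transcription, PCR, fluorescent labelling and capillary electrophoresis quantify reporter transcripts; activity fitted bidirectionally against DMSO.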

A short description of test [9]: ATG_M_19_CIS: Attagene CIS-FACTORIAL HepG2 Assay for M19 Transcription Factor (Internal Marker) (AID 2282939). The conditions noted are these: HepG2 Attagene CIS-FACTORIAL M19 internal marker reporter; actives raise or lower the signal. The essentials:
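Internal marker readout, fitted in both directions against DMSO, from HepG2 cells carrying transfected cis-element reporter constructs; RT-PCR and capillary electrophoresis of reporter mRNA after 24 h exposure.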

For test [10], the target named is Retinoic acid receptor alpha (Homo sapiens) (UniProt P10276). Kind of test: ATG_DR5_RAR_CIS: Attagene CIS-FACTORIAL HepG2 Assay for human Retinoic Acid Receptor Alpha (RARE), DR5 submotif (AID 2282934).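 For AC50: reporter responds to endogenous RAR alpha beta and gamma in HepG2 not RARA alone.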 The conditions noted are these: HepG2 Attagene cis-factorial RARE DR5 reporter, mRNA; actives raise or lower the signal. The essentials:
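HepG2 cells transiently transfected with multiplexed reporter units; DR5 cis-element drives reporter through endogenous transcription factors. After 24 h dosing, reporter mRNA quantified by RT-PCR, fluorescent labeling, HpaI digestion and capillary electrophoresis; bidirectional fitting versus DMSO.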

SMILES strings stand for the structures. The source made the active and inactive calls. Rule for the calls: active = hit-call score of the fitted dose curve at least 0.9, where 1 is the maximum; inactive = score below 0.9.

Chain of Aryl hydrocarbon receptor (Homo sapiens) (P35869 whole entry, looked up): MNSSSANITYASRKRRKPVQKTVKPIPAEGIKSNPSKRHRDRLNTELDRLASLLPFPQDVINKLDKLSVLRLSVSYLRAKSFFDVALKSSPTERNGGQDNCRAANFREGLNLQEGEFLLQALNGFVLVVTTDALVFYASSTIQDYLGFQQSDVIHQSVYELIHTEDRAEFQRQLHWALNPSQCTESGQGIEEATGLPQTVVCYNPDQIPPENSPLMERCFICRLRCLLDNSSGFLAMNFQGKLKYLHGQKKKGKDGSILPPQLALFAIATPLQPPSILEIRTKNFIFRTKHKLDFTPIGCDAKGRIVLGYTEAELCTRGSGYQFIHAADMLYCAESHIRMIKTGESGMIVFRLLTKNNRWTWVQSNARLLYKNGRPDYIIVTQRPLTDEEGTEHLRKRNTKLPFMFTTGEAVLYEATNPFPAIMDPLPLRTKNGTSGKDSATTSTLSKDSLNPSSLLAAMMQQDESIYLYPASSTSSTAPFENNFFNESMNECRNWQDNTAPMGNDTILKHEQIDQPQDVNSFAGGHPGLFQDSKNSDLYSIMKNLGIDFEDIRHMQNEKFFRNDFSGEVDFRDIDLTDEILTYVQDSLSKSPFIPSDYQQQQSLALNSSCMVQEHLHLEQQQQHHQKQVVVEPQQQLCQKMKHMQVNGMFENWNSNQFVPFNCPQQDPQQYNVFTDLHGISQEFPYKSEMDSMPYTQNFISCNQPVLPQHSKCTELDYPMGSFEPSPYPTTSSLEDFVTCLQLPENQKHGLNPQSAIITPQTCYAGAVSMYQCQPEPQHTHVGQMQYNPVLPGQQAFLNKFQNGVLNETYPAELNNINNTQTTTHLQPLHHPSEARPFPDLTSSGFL
Chain of Retinoic acid receptor alpha (Homo sapiens) (P10276 whole entry, looked up): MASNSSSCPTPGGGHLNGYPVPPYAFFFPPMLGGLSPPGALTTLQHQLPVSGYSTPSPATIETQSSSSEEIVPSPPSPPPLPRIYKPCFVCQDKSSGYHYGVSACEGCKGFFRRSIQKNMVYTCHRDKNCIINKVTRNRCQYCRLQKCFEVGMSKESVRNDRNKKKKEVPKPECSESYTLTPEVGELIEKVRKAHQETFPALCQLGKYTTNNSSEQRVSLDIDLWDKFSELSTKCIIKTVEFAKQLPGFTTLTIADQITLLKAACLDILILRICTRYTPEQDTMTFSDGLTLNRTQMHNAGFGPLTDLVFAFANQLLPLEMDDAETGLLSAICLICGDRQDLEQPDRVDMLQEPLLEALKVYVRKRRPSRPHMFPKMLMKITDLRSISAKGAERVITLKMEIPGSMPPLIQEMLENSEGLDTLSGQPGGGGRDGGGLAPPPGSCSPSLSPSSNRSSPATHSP
Chain of Transcription factor E2F1 (Homo sapiens) (Q01094 whole entry, looked up): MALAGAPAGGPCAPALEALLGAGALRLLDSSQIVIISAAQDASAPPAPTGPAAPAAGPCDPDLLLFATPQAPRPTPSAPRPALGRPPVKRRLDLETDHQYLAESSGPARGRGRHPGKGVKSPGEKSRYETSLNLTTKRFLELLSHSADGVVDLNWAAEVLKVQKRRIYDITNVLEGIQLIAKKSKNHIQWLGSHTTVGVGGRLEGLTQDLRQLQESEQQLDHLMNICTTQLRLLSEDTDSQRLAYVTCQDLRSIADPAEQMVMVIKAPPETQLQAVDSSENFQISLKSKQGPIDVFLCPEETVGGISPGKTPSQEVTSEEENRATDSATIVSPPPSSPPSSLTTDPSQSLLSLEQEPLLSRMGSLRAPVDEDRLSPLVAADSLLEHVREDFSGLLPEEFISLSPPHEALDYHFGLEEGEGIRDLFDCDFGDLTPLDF

A word on the AC50: it is the concentration at which the activity in the assay is half-maximal. On to `Nc1ccc(N=Nc2ccc(-c3ccc(N=Nc4c(S(=O)(=O)O)cc5cc(S(=O)(=O)O)c(N=Nc6ccccc6)c(O)c5c4N)cc3)cc2)c(N)c1`, for which the result in test [1], in [2], in test [3], in [5], in [6] and in test [7] was inactive. Besides, the outcome in [8] and in test [9] was inactive. The AC50 in test [4] is 4.8 µM (active).
For the molecule `C[C@@H](Oc1ccc(Cl)cc1Cl)C(=O)O`, the result in [1], in test [2], in test [3], in [4], in test [10] and in test [5] was inactive. Also, the outcome in test [6], in test [7] and in test [9] was inactive.
In the case of `Cc1cc(Cl)ccc1O[C@H](C)C(=O)O`, the outcome in test [1], in test [2], in test [3], in test [4], in [5] and in test [6] was inactive. Moreover, the molecule was classed as inactive in [7], in test [8] and in test [9].
Turning to `Oc1c(I)cc(I)cc1I`, the AC50 is 34.5 µM (active) in [1]; 63.7 µM (active) in [3]; 43.2 µM (active) in test [4]; 4.99 µM (active) in test [6]; 71.1 µM (active) in [8]. Besides, the molecule was called inactive in [2], in test [5], in test [7] and in test [9].
For the molecule `ClC1(Cl)C2(Cl)C3(Cl)C4(Cl)C(Cl)(Cl)C5(Cl)C3(Cl)C1(Cl)C5(Cl)C24Cl` (stereo not drawn), the molecule was called inactive in test [1], in [2], in test [3], in test [4], in [5] and in [6]. Besides, the outcome in test [7], in [8] and in test [9] was inactive.
With `CC(C)(c1ccccc1)c1ccc(O)c(C(C)(C)c2ccccc2)c1`, the molecule was called inactive in [1], in [4], in test [5], in test [7] and in [9]. Besides, the AC50 is 7.38 µM (active) in [2], 2.85 µM (active) in [10], 16.9 µM (active) in test [6] and 9.29 µM (active) in test [8].
Consider `CCC(=O)c1ccccc1`, for which the result in [1], in [2], in [3], in test [4], in test [5] and in test [6] was inactive. The molecule was classed as inactive in test [7], in [8] and in test [9].
`CC(C)C1CCC(Cc2ccc(Cl)cc2)C1(O)Cn1cncn1` (stereo not drawn): the AC50 in [1] is 3.08 µM (active); in test [2] it was 17.5 µM (active); in [4], 11 µM (active). Besides, the molecule was called inactive in [10], in test [5], in [6], in test [7], in [8] and in test [9].
`CC1CN1P(=O)(N1CC1C)N1CC1C` (stereo not drawn): the call in [1], in test [2], in test [3], in test [4], in [5] and in [6] was inactive. Further, the call in test [7], in test [8] and in test [9] was inactive.
In the case of `O=P(O)(O)CN(CP(=O)(O)O)CP(=O)(O)O`, the result in [1], in test [2], in [4], in [10], in test [5] and in [6] was inactive. Moreover, the call in test [7] and in test [9] was inactive.
`ClCc1ccccn1`: the concentration at half-maximal activity (AC50) in [1] is 76 µM (active). Besides, the call in test [2], in [3], in test [4], in [5], in [6] and in test [7] was inactive. The molecule was called inactive in test [9].
In the case of `Nc1cccc2ccccc12`, the AC50 in test [1] was 5.16 µM (active); in test [6] it was 32.1 µM (active). The call in test [2], in test [3], in test [4], in [5], in test [7] and in test [8] was inactive. Moreover, in test [9], the molecule was called inactive.
`CCC[CH2][Sn]([CH2]CCC)([CH2]CCC)[O]C(=O)c1ccccc1`: the outcome in test [1], in test [2], in test [3], in [5], in test [6] and in test [7] was inactive. Moreover, the call in test [8] and in test [9] was inactive. In addition, the AC50 in test [4] is 0.218 µM (active).
For the molecule `CC(Br)C(=O)O` (stereo not drawn), the call in test [1], in test [2], in test [4], in test [10], in [5] and in test [6] was inactive. Also, the outcome in [7], in test [8] and in [9] was inactive.
For the molecule `C=C(C)C(=O)[O][Sn]([CH2]CCC)([CH2]CCC)[CH2]CCC`, the outcome in test [1], in test [4], in test [5], in test [7] and in test [9] was inactive. The results for the AC50 in test [2], in test [10] and in test [6] were 0.451 µM (active), 0.00707 µM (active) and 0.562 µM (active), respectively.
As for `Fc1ccc(C2(Cn3cncn3)OC2c2ccccc2Cl)cc1` (stereo not drawn), the concentration at half-maximal activity (AC50) in test [1] was 13.3 µM (active); in test [4], 69.9 µM (active). For the same molecule, the outcome in test [2], in test [10], in test [5], in test [6], in test [7] and in [8] was inactive. Also, the call in [9] was inactive.
Take `CC(=[OH+])/C=C(/C)[O-].CC(=[OH+])/C=C(/C)[O-].CC(=[OH+])/C=C(/C)[O-].[Fe]`: the call in test [1], in test [2], in [3], in [4], in test [5] and in test [6] was inactive. Also, the call in test [7], in test [8] and in test [9] was inactive.
Take `CCOP(OCC)OCC`: the result in test [1], in [2], in [4], in test [10], in test [5] and in test [6] was inactive. For the same molecule, the outcome in test [7], in test [8] and in test [9] was inactive.
Take `CC12CC1(C)C(=O)N(c1cc(Cl)cc(Cl)c1)C2=O` (stereo not drawn): the result in test [1], in [2], in [3], in test [4], in test [5] and in [6] was inactive. Besides, the molecule was called inactive in [7], in test [8] and in [9].
Regarding `O=[N+]([O-])c1c(Cl)c(Cl)cc(Cl)c1Cl`, the call in [1], in test [2], in test [3], in test [4], in test [5] and in [6] was inactive. The outcome in test [7] and in test [9] was inactive.
As to `CCC1(c2ccc(N)cc2)CCC(=O)NC1=O` (stereo not drawn), the result in test [1], in test [2], in test [3], in [4], in [5] and in test [6] was inactive. Also, the molecule was called inactive in [7], in test [8] and in [9].
As for `Cl/C=C/Cl`, the molecule was classed as inactive in [1], in test [2], in test [4], in [10], in test [5] and in [6]. The molecule was called inactive in test [7], in test [8] and in test [9].
Regarding `C[C@]12CC[C@H](O)CC1=CC[C@@H]1[C@@H]2CC[C@]2(C)C(=O)CC[C@@H]12`, the molecule was classed as inactive in test [1], in test [2], in test [4], in [10], in test [5] and in [6]. Moreover, the call in test [7], in test [8] and in test [9] was inactive.
Turning to `ClC(Cl)=C(Cl)C(Cl)=C(Cl)Cl`, in test [1], the half-maximal activity concentration (AC50) was 71.4 µM (active). Also, the result in test [2], in test [4], in test [10], in [5], in test [6] and in test [7] was inactive. Besides, the result in test [9] was inactive.
`CC(C)(OO)c1ccccc1`: the call in [1], in [2], in test [3], in test [4], in test [5] and in [7] was inactive. Moreover, the molecule was classed as inactive in test [8] and in test [9]. Besides, in [6], the AC50 is 55.2 µM (active).
For the molecule `O=S(=O)(c1ccc(Cl)cc1)c1ccc(Cl)cc1`, the molecule was classed as inactive in [1], in [3], in [4], in test [5], in test [6] and in test [7]. Besides, in test [9], the result was inactive. Besides, the AC50 in test [2] is 35.8 µM (active).
